aSyn UTR act: Activators via SNCA 5'UTR binding, MLPCN. activity score, % (tested at 7.5 µM), hits read low. alpha-synuclein 5'UTR reporter, activators screen. AID 1814, 2009. actives 7.1% (n = 300,000); in the data active = activity score below about -60%
* hit, by the source's call. The list is a sample of the results.

SMILES	aSyn UTR act
CCOc1ccc(N/C(N)=N/c2nc(CSc3nnc(C)s3)cc(=O)[nH]2)cc1	84
COC(=O)c1ccccc1NC(=O)c1cc2ccccc2o1	-79*
CC1CCCN(C(=S)NCCc2ccccc2)C1 (stereo not drawn)	-102*
CCc1nc(SCc2ccc(Br)cc2)n[nH]1	-88*
CC(=O)c1cc2c(cc1NC(=O)c1ccc(C)cc1)OCO2	-101*
Cc1nccc(-c2ccc(-n3cnc4ccccc43)cc2)n1	-96*
CCOC(=O)c1c(C)nn(-c2ccc(NC(=O)/C=C/C(=O)O)cc2)c1C	92
CCN1CCN(C(=O)c2cc3c(s2)-c2c(C)cccc2OC3)CC1	-141*
Cc1ccc(-n2[nH]c(=O)c(-c3ccccn3)c2C)cc1	97
COc1cccc(-c2nnc(-c3ccc(C(F)(F)F)cc3)o2)c1OC	-125*
Cc1cccc(NC(=O)C2Cc3ccccc3O/C2=N\O)c1 (stereo not drawn)	-138*
Nc1ccc2nc(NC(=O)C3CCCCC3)sc2c1	-124*
COc1ccc(/C=C(\C#N)c2nc3ccccc3[nH]2)cc1O	-144*
CCOC(=O)c1ccc2[nH]c3ccccc3c2c1	-133*
COC(=O)c1c(NC(C)=O)sc(C(=O)Nc2ccccc2)c1C	-85*
c1ccc2c(c1)oc1c(Nc3ccc(CN4CCOCC4)cc3)ncnc12	-102*
C=CCNc1nc(-c2ccc3c(c2)OCCO3)cs1	-134*
Cc1ccc(/C=C/C(=O)Nc2ccc(N(C)C)cc2)o1	-193*
CCN(CC)C(=O)C1CC(c2ccc(OC)cc2)=NO1 (stereo not drawn)	-103*
O=C(CCCOc1ccccc1)N1CCCc2ccccc21	-73*
CCN(CC)c1nc(Nc2ccc(Cl)cc2)nc(OCC#N)n1	70
CCc1ccc(NC(=O)c2ccccc2NC(=O)C2CCCO2)cc1 (stereo not drawn)	-244*
COc1ccc(-n2c(=S)[nH]c3cc(C(=O)Nc4ccc(C)c(F)c4)ccc3c2=O)c(OC)c1	-73*
O=C(C[n+]1ccc(C(=O)N/N=C/c2ccc(OCc3ccccc3)cc2)cc1)c1ccccc1	-138*
Cc1nc2ccc(NC(=O)C3COc4ccccc4O3)cc2s1 (stereo not drawn)	-141*
SMILES	aSyn UTR act
CCOC(=O)c1c(C)[nH]c(N=Nc2cccc(OC)c2)c1C	-208*
COc1ccc2c(CC(=O)N3CCc4ccccc43)coc2c1	-105*
Cc1ccc(CSc2nnc(SCC(=O)N/N=C/c3ccc(C(=O)O)cc3)s2)cc1	70
S=C(c1ccc(-c2ccc(Cl)cc2Cl)o1)N1CCCC1	-140*
NC(=O)C1CCN(C(=O)c2ccc3nc(N4CCCCC4)sc3c2)CC1	-102*
Cc1ccc2ncc(NC(=O)c3ccc(F)cc3)c(=O)n2c1	-139*
O=C(NCc1ccco1)c1sc2ccccc2c1Cl	-114*
CC(C)(C)c1ccc(C(=O)N2CCCC2)s1	-64*
COc1cccc(C2(O)CC(C(F)(F)F)=NN2C(=O)c2ccccn2)c1 (stereo not drawn)	-113*
Cc1ccc(NC(=O)c2ocnc2C)cc1Cl	-240*
CCc1ccc(/C=C\C(=O)N2CCCC2)cc1	-78*
CCOC(=O)Nc1ccc2nc(N3CCCCCC3)sc2c1	-313*
CCN1CCN(C(=O)c2ccc3c(=O)n(CCc4ccccc4)c(=O)[nH]c3c2)CC1	-72*
C=CCNS(=O)(=O)c1nc(C)c(Cl)c(C)c1C#N	-110*
O=C(Nc1ccc(N2CCOCC2)nc1)c1ccccc1Cl	-102*
Cc1cccc(NC(=O)c2ccc([N+](=O)[O-])s2)n1	-88*
O=C(Nc1ccc(Nc2ccccc2)cc1)c1ccccc1	-176*
Cc1ccc(O)c(-c2cc(C(=O)Nc3cccnc3)[nH]n2)c1	-166*
Fc1cc(Br)ccc1NC(=S)Nc1ccccc1	-115*
CCOC(=O)c1sc(Nc2nc3ccc(OC)cc3s2)cc1C	-69*
Cc1ccc(OCCCN2CCOCC2)c([N+](=O)[O-])c1	-82*
Oc1ccccc1C1CC(c2cccs2)=NC(c2ccc(Cl)cc2)N1 (stereo not drawn)	-94*
Fc1ccc(Cn2cccc2C2=NC(c3ccccc3)CO2)cc1 (stereo not drawn)	-88*
Cc1ccc(Nc2ccc([N+](=O)[O-])cn2)cc1Cl	-93*
CCCCN(Cc1ccccc1)c1ncnc2nc[nH]c12	-63*
SMILES	aSyn UTR act
Cc1ccccc1-c1nc2cc(N)ccc2o1	-123*
Cc1nc2c(oc3ccccc32)c(=O)o1	-84*
Cc1ccc(NC(=S)N2CCCC(O)C2)cc1 (stereo not drawn)	-63*
O=C(NC1CCCC1)c1cc(-c2ccc(F)cc2)on1	-322*
NS(=O)(=O)c1ccc(CNc2ccc3ccccc3n2)cc1	-120*
CC(=O)Nc1nc(C)c(-c2csc(Nc3ccccn3)n2)s1	-114*
O=C(CCl)Nc1ccccc1Sc1ccc(Cl)cc1	93
Cc1cc(NC(=O)COc2cccc(Oc3ccccc3)c2)no1	-122*
O=C(Cc1cccs1)Nc1nc(-c2ccccc2)cs1	-81*
O=C(Nc1cccc(-c2ccc(N3CCOCC3)nn2)c1)c1ccccc1	-80*
OC1CCC(NC(=S)Nc2ccc(SC(F)F)cc2)CC1 (stereo not drawn)	-126*
CCCc1cc(=O)n2[nH]c(-c3ccc(Cl)cc3)cc2n1	-141*
CC(=O)c1cc(-c2ccccc2)n(CC(=O)NC2CCCC2)c1C	-65*
